Compounds with a hit are over-represented: about 3.8% of the library has one in this group of screens.
tim23-1 inh: tim23-1 yeast growth inhibition; S. cerevisiae tim23-1 growth, BacTiter-Glo luminescence, 24 h; inhibition, % at 20 µM; hit rate 1.3% among 330,000; AID 463212;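 active = growth inhibition of the mutant yeast at or above 50%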;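 note: temperature-sensitive mutant grown at 25 °C; plate controls were DMSO-treated mutant yeast for no effect and medium wells lacking yeast for full effect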
PfHsp90 yeast 2: growth inhibition of yeast expressing Plasmodium Hsp90; inhibition, % at 9.4 µM; S. cerevisiae expressing PfHsp90, BacTiter-Glo ATP, 48 h; yeast lacking PDR1 and PDR3 efflux regulators; hit rate 0.32% among 310,000; AID 504621;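 active = every replicate shows inhibition above about 80%, whatever the replicate mean, limit read from the data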;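 note: 0% = DMSO neutral controls and 100% = 20 µM radicicol positive controls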
tim10-1 inh: growth inhibitors of tim10-1 mutant yeast. S. cerevisiae tim10-1 ts strain growth, BacTiter-Glo, 24 h. inhibition, % at 20 µM. hit rate 2.2% among 330,000. AID 463190;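 active = inhibition of at least 40%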;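 note: mutant grown at 25 °C; 0% = DMSO wells with yeast and 100% = wells holding no yeast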
TIM10 inh: TIM10 yeast growth inhibition. S. cerevisiae TIM10 strain growth, BacTiter-Glo luminescence, 24 h. inhibition, % at 10 µM. hit rate 1.4% among 330,000;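 active = inhibition of 40% or more at the single tested concentration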;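 note: wild-type TIM10 isogenic control strain grown at permissive 25 °C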
B2AR ag: activates human beta-2 adrenergic receptor causing internalization; P07550; Am2.2-beta2AR cells, FAP receptor internalization, flow cytometry; response, % (no concentration beside the values); hit rate 0.43% among 340,000;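 active = response above a set limit, near 3 SD of response in nonfluorescent compounds, cut at about 42% in these data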
Target sequence (P07550 whole entry, looked up): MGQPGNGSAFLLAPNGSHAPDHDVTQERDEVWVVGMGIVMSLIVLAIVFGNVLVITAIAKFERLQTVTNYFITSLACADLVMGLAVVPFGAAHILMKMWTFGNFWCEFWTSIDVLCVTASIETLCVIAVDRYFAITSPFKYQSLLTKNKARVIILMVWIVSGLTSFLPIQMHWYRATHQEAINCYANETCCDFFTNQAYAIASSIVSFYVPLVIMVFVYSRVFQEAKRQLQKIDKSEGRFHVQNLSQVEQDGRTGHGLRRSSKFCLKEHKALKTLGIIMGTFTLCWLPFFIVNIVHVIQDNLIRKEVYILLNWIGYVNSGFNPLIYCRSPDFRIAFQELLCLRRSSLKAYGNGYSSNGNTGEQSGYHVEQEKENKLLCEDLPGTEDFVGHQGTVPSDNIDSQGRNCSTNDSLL
tim23-1 confirm: confirmation of tim23-1 mutant yeast growth inhibitors | inhibition, % at 20 µM | S. cerevisiae tim23-1 growth, BacTiter-Glo luminescence, 24 h | hit rate 83% among 4,400 | shares compounds with tim23-1 inh | AID 463218;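 active = inhibition above about 39% in either of two replicate wells at 20 µM, limit read from the data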;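 note: temperature-sensitive tim23-1 mutant grown at 25 °C; 0% = DMSO wells with yeast and 100% = medium wells without yeast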
* = called active by the depositor; · = no result shown.

SMILES | tim23-1 inh | PfHsp90 yeast 2 | tim10-1 inh | TIM10 inh | B2AR ag | tim23-1 confirm
COC(=O)c1c(NC2=NS(=O)(=O)c3ccccc32)sc2c1CCC(C(C)(C)C)C2 (centres undefined) | · | 6.2 | · | · | 3.9 | ·
Nc1ccc(NC(=O)c2cccs2)c(Cl)c1 | 6.8 | -18.7 | 10.2 | 3.1 | 0.9 | ·
C/C(=N\NC(=S)NC1CCCCC1)c1ccc(C#N)cc1 | 23.3 | -40.9 | 28.3 | 27.9 | -10.0 | ·
CCn1c(SCC(=O)Nc2oc(C)c3c(C)n[nH]c(=O)c23)nc2sc(C)c(C)c2c1=O | 55.3* | -25.2 | 30.3 | 29.1 | 4.5 | 7.5
COC(=O)[C@H](CC(C)C)NC(=O)c1cc2c(cn1)[nH]c1ccccc12 | 59.2* | 8.3 | 34.3 | 34.3 | 6.8 | 62.6*
COc1ccc(N)c2c1C(=O)c1ccccc1C2=O | · | -7.3 | · | · | 2.3 | ·
CCOc1ccc(OCCSc2nc3ccccc3[nH]2)cc1 | 60.1* | -17.5 | 15.7 | 26.4 | -6.8 | 31.9
O=C1CSC(c2ccc(Cl)cc2Cl)N1c1ccccn1 (centres undefined) | 9.4 | -9.9 | 29.4 | 7.3 | 7.1 | ·
COc1ccc(-c2coc3cc(OC(C)=O)c(OC)cc3c2=O)cc1 | 53.2* | -11.1 | 4.5 | 19.5 | -3.4 | 28.4
COc1cccc(/C=N/Nc2nccnc2Cl)c1O | 66.5* | 20.0 | 39.3 | 17.5 | -1.1 | 61.0*
Cc1ccc(-c2cc(-c3cccs3)[nH]n2)c(O)c1 | 51.3* | · | 15.1 | 34.9 | 1.1 | 34.2
CCOC(=O)Nc1ccc(C(=O)Oc2ccccc2)c(O)c1 | 57.0* | 11.2 | 18.6 | 19.7 | -1.9 | 54.5*
CCCNC(=S)Nc1cc2oc3ccccc3c2cc1OC | 51.9* | -9.7 | 27.5 | 29.1 | 7.8 | 52.1*
CN(CC(=O)Nc1ccc(Cl)c(C(F)(F)F)c1)C(=O)c1ccc(N2CCOCC2)c([N+](=O)[O-])c1 | -17.7 | · | -20.0 | -17.0 | 9.4 | ·
O=C(/C(=C/O)N=Nc1ccc(Cl)cc1)c1ccncc1 | 62.4* | -42.7 | 15.7 | -19.9 | 38.3 | 57.3*
C/C(=N\NC(=O)c1cccc(Br)c1)c1ccccn1 | 51.7* | -13.3 | 29.5 | 28.6 | 1.1 | 37.2
O=C(O)C(Oc1ccc2c(c1)oc(=O)c1ccccc12)c1ccccc1 (centres undefined) | -7.3 | -10.4 | -4.9 | 5.6 | 4.3 | ·
CC(C)(C)OC(=O)N[C@@H](Cc1ccccc1)c1nnc(SCC(N)=O)o1 | 21.6 | -28.8 | 17.3 | 17.4 | -3.9 | ·
Cc1ccc(-n2nc3c(=O)n(CCCC(=O)NC4CCC(C)CC4)nc(C)c3c2C)cc1 (centres undefined) | 6.8 | -1.3 | 2.2 | 6.2 | -7.2 | ·
CCCCN1CC(=O)N2[C@H](c3ccc(OC)cc3)[C@@H]3C(=O)N(CC)C(=O)[C@@H]3[C@]2(Cc2ccccc2)C1=O | 10.0 | 14.3 | 11.0 | 4.4 | -6.1 | ·
COc1cc2c3c(c1)C(C)CC(C)(C)N3C(=O)C2=O (centres undefined) | 51.1* | 8.8 | 32.5 | -1.9 | 4.0 | 62.8*
CCc1ccc(OCCNc2cc(N3CCNC(C)C3)ccc2[N+](=O)[O-])cc1 (centres undefined) | 56.8* | 4.3 | 27.1 | 17.6 | 26.8 | 58.8*
Cc1nc(NS(=O)(=O)c2ccccc2C)c2c3c(sc2n1)CCC3 | 52.7* | · | 31.7 | 19.8 | · | 51.0*
O=C1NC(c2ccccc2Cl)=N/C1=C/c1ccco1 | 53.2* | 12.2 | 16.4 | 30.6 | -5.1 | 22.0
CC1c2[nH]c3ccccc3c2CCN1C(=O)Nc1ccccc1 (centres undefined) | 63.9* | -29.0 | 10.1 | 23.6 | -13.2 | 50.1*
SMILES | tim23-1 inh | PfHsp90 yeast 2 | tim10-1 inh | TIM10 inh | B2AR ag | tim23-1 confirm
Cc1cccc(Oc2ccccc2NC(=O)C2=COCCO2)c1 | 28.8 | -33.7 | 21.2 | 17.4 | -2.5 | ·
O=C1/C(=C\c2cccs2)N=C(c2cccs2)N1Nc1ccccc1 | 66.2* | -11.1 | 30.8 | 31.8 | 7.9 | 40.7*
CN(CC(=O)Nc1ccccc1Br)C(=O)Cn1[nH]c(=O)c2ccccc2c1=O | -3.4 | 26.0 | -19.4 | 5.3 | 7.7 | ·
COc1ccccc1CNC(=O)C(C)n1cccc1C(=O)c1ccccc1 (centres undefined) | 29.6 | 8.9 | 19.8 | -6.5 | -2.3 | ·
O=C1/C(=C/c2cccs2)N=C(c2cccs2)N1Nc1ccccc1 | 57.5* | -8.0 | 23.4 | 30.2 | 9.2 | 51.0*
COc1ccc(C2c3sc(=O)[nH]c3SCC2C(N)=O)cc1 (centres undefined) | -1.0 | -15.2 | 1.1 | 10.1 | 3.1 | ·
CCN(CC)c1ccc2nc3ccccc3[n+](CC)c2c1 | 21.0 | 29.2 | 29.2 | 27.5 | 3.7 | ·
CC(=O)C(c1ccccc1)C(c1ccccc1)C(C)[N+](=O)[O-] (centres undefined) | -17.9 | -4.5 | -11.3 | -5.4 | 6.4 | ·
Cn1c(CN2CCN(c3ccc(Cl)cc3)CC2)nc2ccccc21 | 38.5 | · | 33.2 | 30.9 | -12.6 | ·
c1ccc(-c2nnc(-c3c[nH]c4ccccc34)nc2-c2ccccc2)cc1 | 29.1 | -48.0 | 24.5 | 17.7 | 0.4 | ·
O=C(CCCc1nc(-c2ccccc2)no1)NC1CCCCC1 | 7.7 | 7.4 | -7.0 | 13.9 | -0.7 | ·
N#Cc1ccc(C(=O)NC(=S)NC2CCCCC2)cc1 | 65.2* | 1.3 | 10.5 | 32.0 | 14.0 | 41.0*
CCCNC(=O)Nc1ccc(F)c(Cl)c1 | 19.2 | 13.5 | -4.6 | -11.5 | -7.7 | ·
CCOc1cc(/C=C2\C(=O)ON=C2C)ccc1OCc1ccccc1 | 51.0* | 10.6 | 32.5 | 12.2 | 19.0 | 40.9*
O=c1c2ccccc2oc2c1ccc1ccccc12 | 55.0* | -40.2 | -12.6 | 27.6 | -1.3 | 21.2
Cc1cc(C)c(OCC(=O)OCC(=O)N2CCCc3ccccc32)c(C)c1 | 23.6 | 9.2 | 16.7 | 3.0 | -10.3 | ·
CCc1nnc(NS(=O)(=O)c2ccc(NC(=S)NC(=O)/C=C/c3ccc(C(C)C)cc3)cc2)s1 | 51.8* | -18.7 | 32.2 | 25.8 | 8.2 | 54.7*
O=C(O)C(Oc1ccc2ccccc2c1)c1ccccc1 (centres undefined) | 97.2* | 9.0 | -16.1 | 3.6 | 3.8 | 7.7
Cc1ccnc(NC(=O)c2ccc3c(c2)C(=O)N(CC(C)C)C3=O)c1 | 63.3* | 12.6 | 18.6 | 32.5 | -5.5 | 56.7*
COc1ccc(N=CC2=C(Nc3ccc(OC)cc3)c3c(C)nn(-c4ccccn4)c3CC2)cc1 | 51.4* | · | 19.9 | 17.2 | · | 52.2*
CC1=CCC2COC(c3ccc[n+](Cc4ccccc4)c3)C1C2 (centres undefined) | -1.2 | -4.3 | -13.5 | 1.5 | 8.0 | ·
CCCN1CCN(C(=O)c2cccc3c2C(=O)N(CCOC)C3)CC1 | 95.9* | 8.7 | 2.6 | -4.0 | 6.1 | 14.0
COc1cccc(/C=N/NC(=O)c2cc(C34CC5CC(CC(C5)C3)C4)[nH]n2)c1 | 65.7* | -5.5 | 9.3 | 9.7 | 6.2 | 41.5*
COc1ccc(Nc2nc3ccc(OC)cc3s2)cc1 | 60.8* | -4.4 | 26.2 | 35.8 | 1.8 | 40.0*
Cn1c(=O)c(C(=O)NCc2ccccc2)c(O)c2ccccc21 | 53.7* | 3.9 | -15.7 | -1.5 | 4.3 | 26.5
CC1Oc2cc3oc4c(O)c(O)ccc4c(=O)c3c(O)c2C1(C)C (centres undefined) | 69.5* | 103.9* | 34.1 | 17.0 | 8.3 | 70.1*
Cc1ccc(O)c(N=Nc2ccccc2)n1 | 54.3* | -27.5 | 22.8 | 3.6 | -7.6 | 54.0*
O=c1c2cc(Br)ccc2nc(-c2ccccc2)n1O | 60.3* | 14.2 | 22.9 | 10.1 | -1.8 | 50.4*
O=C(NC1CCCCCC1)c1c(O)nc2sccn2c1=O | 69.4* | -10.2 | 38.8 | 36.6 | -3.3 | 45.5*

Assay outcomes deposited in PubChem BioAssay by several laboratories.
